Test results published in publication PMC7862700, “An all-to-all approach to the identification of sequence-specific readers for epigenetic DNA modifications on cytosine”.

Legend:
Test in all cases: DAPPL (digital affinity profiling via proximity ligation, sequencing); 10 mM Tris-HCl pH 7.5, 50 mM NaCl, 1 mM DTT, 4% glycerol, room temperature, 30 min; GST-TFs on glutathione beads, 16-mer random dsDNA library, 0.1% formaldehyde crosslink after washing; high values mean tight binding
FEV = target: T1, FEV (Homo sapiens, UniProt Q99581 1-238); conditions: protein: recombinant; tags: N-terminal GST; dsDNA, one strand shown
T1 sequence: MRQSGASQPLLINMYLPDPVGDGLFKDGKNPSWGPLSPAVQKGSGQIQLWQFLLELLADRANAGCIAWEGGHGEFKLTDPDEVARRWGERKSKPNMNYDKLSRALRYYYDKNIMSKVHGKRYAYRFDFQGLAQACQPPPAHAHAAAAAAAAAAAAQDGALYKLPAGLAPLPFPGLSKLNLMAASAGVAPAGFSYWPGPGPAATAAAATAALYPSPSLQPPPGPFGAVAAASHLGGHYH
How it was run: (§1)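 Binding signal is given per hexamer as its read frequency for a factor divided by its frequency in the tag-only sample. GST-fused human transcription factors were expressed in yeast, captured on glutathione beads, barcoded with DNA and pooled with that sample, then incubated with 200 nmole of a 16-mer random double-stranded DNA library in Tris/NaCl/DTT/glycerol buffer for 30 min at room temperature. The pools were then washed, crosslinked, proximity-ligated, amplified by PCR and sequenced on an Illumina NextSeq500.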

ETV5 = ETV5 (Homo sapiens, UniProt P41161 1-510); conditions: protein: recombinant; tags: N-terminal GST; dsDNA, one strand shown
How it was run: as §1

HSF1 = HSF1 (Homo sapiens, UniProt Q00613 1-529); conditions: protein: recombinant; tags: N-terminal GST; chain copies: 3; dsDNA, one strand shown
How it was run: as §1

SPIC = target: T2, SPIC (Homo sapiens, UniProt Q8N5J4 1-248); conditions: protein: recombinant; tags: N-terminal GST; dsDNA, one strand shown
T2 sequence: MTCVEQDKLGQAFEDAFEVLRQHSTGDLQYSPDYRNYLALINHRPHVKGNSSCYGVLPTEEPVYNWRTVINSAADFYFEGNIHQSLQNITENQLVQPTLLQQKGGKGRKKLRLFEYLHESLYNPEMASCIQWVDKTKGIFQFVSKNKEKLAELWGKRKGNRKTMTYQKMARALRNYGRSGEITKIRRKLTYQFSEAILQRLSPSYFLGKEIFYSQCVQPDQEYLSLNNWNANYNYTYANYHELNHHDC
How it was run: as §1

ELF4 = ELF4 (Homo sapiens, UniProt Q99607 1-663); conditions: protein: recombinant; tags: N-terminal GST; dsDNA, one strand shown
How it was run: as §1

ELK4 = target: T3, ELK4 (Homo sapiens, UniProt P28324-2 1-405); conditions: protein: recombinant; tags: N-terminal GST; dsDNA, one strand shown
T3 sequence: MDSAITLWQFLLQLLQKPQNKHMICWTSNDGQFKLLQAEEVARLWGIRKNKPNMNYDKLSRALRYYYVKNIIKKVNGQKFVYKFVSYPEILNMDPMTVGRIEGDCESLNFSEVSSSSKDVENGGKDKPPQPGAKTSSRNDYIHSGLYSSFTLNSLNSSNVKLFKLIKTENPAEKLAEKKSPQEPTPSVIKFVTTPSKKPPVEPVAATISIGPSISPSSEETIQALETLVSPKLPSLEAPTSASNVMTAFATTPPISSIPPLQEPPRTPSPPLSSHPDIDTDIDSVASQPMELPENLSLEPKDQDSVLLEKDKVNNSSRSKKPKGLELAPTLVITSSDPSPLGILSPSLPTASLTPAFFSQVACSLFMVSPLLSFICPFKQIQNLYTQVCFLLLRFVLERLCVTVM
How it was run: as §1

ETV2 = target: T4, ETV2 (Homo sapiens, UniProt O00321 1-342); conditions: protein: recombinant; tags: N-terminal GST; dsDNA, one strand shown
T4 sequence: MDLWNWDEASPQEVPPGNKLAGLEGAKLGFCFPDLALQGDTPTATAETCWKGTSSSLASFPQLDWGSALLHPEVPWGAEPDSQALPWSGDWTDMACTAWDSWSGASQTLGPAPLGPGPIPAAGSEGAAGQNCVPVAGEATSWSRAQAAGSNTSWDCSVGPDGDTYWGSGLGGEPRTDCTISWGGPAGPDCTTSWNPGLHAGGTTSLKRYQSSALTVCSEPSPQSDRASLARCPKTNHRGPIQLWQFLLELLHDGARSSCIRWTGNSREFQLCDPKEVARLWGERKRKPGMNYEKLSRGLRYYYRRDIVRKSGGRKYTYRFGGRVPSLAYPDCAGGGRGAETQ
How it was run: as §1

ELF3 = target: T5, ELF3 (Homo sapiens, UniProt P78545 1-371); conditions: protein: recombinant; tags: N-terminal GST; dsDNA, one strand shown
T5 sequence: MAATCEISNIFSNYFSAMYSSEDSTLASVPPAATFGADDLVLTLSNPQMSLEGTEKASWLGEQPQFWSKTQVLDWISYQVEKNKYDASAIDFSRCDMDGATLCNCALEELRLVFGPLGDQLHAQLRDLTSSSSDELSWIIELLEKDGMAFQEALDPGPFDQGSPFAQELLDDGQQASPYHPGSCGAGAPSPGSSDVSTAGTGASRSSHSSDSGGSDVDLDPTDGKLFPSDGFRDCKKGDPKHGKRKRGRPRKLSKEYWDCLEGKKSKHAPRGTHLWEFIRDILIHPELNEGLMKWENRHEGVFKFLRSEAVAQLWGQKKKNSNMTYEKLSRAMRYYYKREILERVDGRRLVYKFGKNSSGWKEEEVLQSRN
How it was run: as §1

CRX = CRX (Homo sapiens, UniProt O43186 1-299); conditions: protein: recombinant; tags: N-terminal GST; dsDNA, one strand shown
How it was run: as §1

ETV1 = ETV1 (Homo sapiens, UniProt P50549 1-477); conditions: protein: recombinant; tags: N-terminal GST; dsDNA, one strand shown
How it was run: as §1

ERF = target: T6, ERF (Homo sapiens, UniProt P50548 1-548); conditions: protein: recombinant; tags: N-terminal GST; dsDNA, one strand shown
T6 sequence: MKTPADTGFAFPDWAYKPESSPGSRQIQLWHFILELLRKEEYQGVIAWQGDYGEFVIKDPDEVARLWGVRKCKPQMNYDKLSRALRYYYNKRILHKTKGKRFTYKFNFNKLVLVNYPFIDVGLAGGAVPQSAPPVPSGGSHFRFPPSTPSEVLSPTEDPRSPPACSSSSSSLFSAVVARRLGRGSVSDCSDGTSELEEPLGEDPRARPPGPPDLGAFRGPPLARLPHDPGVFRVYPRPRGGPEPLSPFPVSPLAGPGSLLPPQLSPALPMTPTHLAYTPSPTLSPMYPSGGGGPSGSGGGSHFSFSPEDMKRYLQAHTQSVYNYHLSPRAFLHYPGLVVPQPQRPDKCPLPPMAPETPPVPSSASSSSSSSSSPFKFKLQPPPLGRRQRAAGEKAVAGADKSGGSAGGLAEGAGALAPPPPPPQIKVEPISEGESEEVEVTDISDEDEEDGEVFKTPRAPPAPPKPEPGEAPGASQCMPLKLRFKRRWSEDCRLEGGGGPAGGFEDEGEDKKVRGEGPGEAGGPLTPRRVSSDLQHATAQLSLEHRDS
How it was run: as §1

ETV3L = target: T7, ETV3L (Homo sapiens, UniProt Q6ZN32 1-361); conditions: protein: recombinant; tags: N-terminal GST; dsDNA, one strand shown
T7 sequence: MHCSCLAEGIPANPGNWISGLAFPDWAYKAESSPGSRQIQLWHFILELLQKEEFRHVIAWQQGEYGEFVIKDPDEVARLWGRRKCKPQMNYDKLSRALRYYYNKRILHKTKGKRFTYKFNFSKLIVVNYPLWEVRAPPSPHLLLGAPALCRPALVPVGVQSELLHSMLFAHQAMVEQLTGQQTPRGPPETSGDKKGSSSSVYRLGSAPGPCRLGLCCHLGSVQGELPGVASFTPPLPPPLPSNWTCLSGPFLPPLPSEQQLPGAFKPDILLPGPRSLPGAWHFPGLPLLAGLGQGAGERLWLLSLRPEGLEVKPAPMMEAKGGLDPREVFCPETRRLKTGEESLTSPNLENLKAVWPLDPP
How it was run: as §1

ETS2 = target: T8, ETS2 (Homo sapiens, UniProt P15036 1-469); conditions: protein: recombinant; tags: N-terminal GST; dsDNA, one strand shown
T8 sequence: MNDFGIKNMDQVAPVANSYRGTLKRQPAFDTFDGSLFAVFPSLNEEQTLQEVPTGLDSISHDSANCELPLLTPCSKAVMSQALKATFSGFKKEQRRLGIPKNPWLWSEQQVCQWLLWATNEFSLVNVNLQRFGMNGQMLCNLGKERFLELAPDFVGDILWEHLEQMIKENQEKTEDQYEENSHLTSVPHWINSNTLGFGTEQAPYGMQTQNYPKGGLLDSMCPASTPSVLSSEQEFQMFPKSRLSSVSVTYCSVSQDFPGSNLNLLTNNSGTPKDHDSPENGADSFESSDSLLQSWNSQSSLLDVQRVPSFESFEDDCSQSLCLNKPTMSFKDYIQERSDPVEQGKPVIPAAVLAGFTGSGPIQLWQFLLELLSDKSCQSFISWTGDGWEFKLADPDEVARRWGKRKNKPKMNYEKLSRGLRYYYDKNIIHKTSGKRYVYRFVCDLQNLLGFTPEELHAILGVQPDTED
How it was run: as §1

SPDEF = target: T9, SPDEF (Homo sapiens, UniProt O95238 1-335); conditions: protein: recombinant; tags: N-terminal GST; dsDNA, one strand shown
T9 sequence: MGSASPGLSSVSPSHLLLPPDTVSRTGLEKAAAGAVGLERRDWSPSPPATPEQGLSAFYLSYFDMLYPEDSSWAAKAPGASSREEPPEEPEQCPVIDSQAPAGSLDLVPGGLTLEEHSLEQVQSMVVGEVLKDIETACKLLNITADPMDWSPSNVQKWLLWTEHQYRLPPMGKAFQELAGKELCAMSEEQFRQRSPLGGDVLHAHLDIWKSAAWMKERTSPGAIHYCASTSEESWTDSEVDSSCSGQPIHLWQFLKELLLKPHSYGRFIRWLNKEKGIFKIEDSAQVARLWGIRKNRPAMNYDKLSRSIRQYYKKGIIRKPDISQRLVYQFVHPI
How it was run: as §1

ETV7 = target: T10, ETV7 (Homo sapiens, UniProt Q9Y603 1-341); conditions: protein: recombinant; tags: N-terminal GST; dsDNA, one strand shown
T10 sequence: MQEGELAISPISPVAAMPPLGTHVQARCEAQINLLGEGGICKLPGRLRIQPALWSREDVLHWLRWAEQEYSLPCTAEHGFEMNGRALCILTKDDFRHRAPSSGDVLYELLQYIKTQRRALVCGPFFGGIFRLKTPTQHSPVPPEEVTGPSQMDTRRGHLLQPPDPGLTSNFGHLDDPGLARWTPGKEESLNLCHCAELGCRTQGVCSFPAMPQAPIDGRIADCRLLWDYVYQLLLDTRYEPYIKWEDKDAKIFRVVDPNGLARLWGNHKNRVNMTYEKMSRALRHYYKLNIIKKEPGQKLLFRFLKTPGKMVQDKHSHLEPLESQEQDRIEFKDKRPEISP
How it was run: as §1

ELF5 = target: T11, ELF5 (Homo sapiens, UniProt Q9UKW6-2 1-255); conditions: protein: recombinant; tags: N-terminal GST; dsDNA, one strand shown
T11 sequence: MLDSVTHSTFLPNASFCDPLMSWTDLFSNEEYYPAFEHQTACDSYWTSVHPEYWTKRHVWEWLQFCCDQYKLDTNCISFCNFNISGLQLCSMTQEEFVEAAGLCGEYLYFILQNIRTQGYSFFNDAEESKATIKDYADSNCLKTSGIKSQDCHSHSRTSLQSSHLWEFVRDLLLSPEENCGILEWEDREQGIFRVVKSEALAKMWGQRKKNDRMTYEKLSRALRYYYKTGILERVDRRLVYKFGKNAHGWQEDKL
How it was run: as §1

ETV3 = target: T12, ETV3 (Homo sapiens, UniProt P41162-2 1-143); conditions: protein: recombinant; tags: N-terminal GST; dsDNA, one strand shown
T12 sequence: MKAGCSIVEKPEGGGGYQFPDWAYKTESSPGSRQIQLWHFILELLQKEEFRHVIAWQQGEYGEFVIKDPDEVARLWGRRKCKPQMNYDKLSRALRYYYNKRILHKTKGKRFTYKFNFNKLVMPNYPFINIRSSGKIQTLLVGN
How it was run: as §1

ETV6 = ETV6 (Homo sapiens, UniProt P41212 1-452); conditions: protein: recombinant; tags: N-terminal GST; dsDNA, one strand shown
How it was run: as §1

Chain of CRX (O43186 whole entry): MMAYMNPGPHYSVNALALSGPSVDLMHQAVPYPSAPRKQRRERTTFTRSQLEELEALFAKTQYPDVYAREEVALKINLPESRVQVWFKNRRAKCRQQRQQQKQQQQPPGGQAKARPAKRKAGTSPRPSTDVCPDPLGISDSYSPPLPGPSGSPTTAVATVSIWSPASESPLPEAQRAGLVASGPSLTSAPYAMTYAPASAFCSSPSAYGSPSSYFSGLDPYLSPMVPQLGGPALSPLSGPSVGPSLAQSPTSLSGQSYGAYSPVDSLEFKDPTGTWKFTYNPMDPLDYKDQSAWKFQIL
Chain of HSF1 (Q00613 whole entry): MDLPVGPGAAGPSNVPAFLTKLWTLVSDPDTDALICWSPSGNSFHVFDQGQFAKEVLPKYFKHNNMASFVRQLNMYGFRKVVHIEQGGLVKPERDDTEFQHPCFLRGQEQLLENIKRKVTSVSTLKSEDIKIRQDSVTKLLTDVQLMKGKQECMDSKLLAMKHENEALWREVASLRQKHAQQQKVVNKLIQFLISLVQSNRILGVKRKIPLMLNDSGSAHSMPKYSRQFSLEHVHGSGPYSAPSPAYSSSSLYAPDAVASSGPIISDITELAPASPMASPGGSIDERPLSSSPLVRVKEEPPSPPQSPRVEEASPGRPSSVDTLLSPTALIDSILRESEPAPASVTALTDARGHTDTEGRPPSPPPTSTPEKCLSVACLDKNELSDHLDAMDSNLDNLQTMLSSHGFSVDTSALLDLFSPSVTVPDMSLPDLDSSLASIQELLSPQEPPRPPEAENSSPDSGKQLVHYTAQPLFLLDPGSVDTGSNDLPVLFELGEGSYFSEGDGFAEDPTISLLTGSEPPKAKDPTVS
Chain of ETV5 (P41161 whole entry): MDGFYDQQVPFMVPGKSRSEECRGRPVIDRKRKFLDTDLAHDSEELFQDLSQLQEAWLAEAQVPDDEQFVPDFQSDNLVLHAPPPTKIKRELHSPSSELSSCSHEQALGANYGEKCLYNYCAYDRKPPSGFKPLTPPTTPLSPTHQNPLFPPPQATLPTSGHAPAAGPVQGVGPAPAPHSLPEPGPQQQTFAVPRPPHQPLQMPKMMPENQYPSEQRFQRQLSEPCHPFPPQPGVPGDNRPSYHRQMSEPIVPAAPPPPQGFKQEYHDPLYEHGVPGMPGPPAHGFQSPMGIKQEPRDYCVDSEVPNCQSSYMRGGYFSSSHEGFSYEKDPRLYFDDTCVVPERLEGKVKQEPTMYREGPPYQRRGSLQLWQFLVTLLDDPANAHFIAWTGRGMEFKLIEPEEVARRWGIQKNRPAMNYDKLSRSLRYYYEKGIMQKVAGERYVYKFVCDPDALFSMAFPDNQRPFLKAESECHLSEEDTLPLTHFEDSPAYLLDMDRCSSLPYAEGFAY
Chain of ETV6 (P41212 whole entry): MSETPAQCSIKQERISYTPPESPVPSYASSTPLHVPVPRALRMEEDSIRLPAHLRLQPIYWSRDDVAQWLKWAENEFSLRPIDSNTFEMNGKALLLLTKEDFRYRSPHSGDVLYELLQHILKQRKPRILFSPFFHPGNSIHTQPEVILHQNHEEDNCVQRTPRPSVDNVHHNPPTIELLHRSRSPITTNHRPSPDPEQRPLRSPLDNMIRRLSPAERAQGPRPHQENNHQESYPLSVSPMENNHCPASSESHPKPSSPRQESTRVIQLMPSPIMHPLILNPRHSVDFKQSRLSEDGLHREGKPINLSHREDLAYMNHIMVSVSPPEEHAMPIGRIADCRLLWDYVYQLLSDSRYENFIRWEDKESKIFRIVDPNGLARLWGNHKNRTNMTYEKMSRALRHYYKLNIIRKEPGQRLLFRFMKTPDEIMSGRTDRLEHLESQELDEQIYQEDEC
Chain of ETV1 (P50549 whole entry): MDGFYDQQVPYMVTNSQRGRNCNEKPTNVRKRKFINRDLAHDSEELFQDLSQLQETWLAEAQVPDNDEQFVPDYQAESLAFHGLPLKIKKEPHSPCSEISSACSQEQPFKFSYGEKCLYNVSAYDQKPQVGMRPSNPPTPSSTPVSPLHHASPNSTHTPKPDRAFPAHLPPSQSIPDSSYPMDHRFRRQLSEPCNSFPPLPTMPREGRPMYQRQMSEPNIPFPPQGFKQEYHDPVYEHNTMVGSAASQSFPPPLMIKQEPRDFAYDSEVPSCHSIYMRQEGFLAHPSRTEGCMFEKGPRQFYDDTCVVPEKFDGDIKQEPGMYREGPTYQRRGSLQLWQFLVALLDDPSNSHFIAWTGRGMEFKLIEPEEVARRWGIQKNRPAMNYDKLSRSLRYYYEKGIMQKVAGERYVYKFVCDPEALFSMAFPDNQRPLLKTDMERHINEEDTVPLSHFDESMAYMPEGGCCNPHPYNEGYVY
Chain of ELF4 (Q99607 whole entry): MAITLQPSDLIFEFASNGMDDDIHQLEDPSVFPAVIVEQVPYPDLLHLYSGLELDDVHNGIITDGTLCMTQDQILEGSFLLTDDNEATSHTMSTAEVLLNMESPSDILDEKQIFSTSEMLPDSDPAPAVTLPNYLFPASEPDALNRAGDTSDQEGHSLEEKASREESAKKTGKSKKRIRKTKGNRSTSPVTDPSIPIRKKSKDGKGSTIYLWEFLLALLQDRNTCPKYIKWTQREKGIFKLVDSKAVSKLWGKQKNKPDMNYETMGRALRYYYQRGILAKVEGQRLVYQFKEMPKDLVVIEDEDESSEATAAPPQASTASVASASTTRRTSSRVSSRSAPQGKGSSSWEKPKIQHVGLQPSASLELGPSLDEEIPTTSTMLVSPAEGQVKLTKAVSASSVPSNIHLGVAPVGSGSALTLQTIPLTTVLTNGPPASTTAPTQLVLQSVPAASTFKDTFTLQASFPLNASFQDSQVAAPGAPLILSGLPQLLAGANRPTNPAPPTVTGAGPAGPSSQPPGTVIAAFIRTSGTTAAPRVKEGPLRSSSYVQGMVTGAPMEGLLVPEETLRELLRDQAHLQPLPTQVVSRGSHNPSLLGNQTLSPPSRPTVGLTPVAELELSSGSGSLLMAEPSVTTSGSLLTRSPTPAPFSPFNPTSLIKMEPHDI

## TGTTAA
FEV
  binding signal: 1.1 fold enrichment (6-mer frequency, TF over GST control)
ETV5
  binding signal: 1.05 fold enrichment (6-mer frequency, TF over GST control)
HSF1
  binding signal: 1.3 fold enrichment (6-mer frequency, TF over GST control)
SPIC
  binding signal: 1.19 fold enrichment (6-mer frequency, TF over GST control)
ELF4
  binding signal: 1.17 fold enrichment (6-mer frequency, TF over GST control)
ELK4
  binding signal: 1.16 fold enrichment (6-mer frequency, TF over GST control)
ETV2
  binding signal: 1.06 fold enrichment (6-mer frequency, TF over GST control)
ELF3
  binding signal: 1.24 fold enrichment (6-mer frequency, TF over GST control)
CRX
  binding signal: 1.67 fold enrichment (6-mer frequency, TF over GST control)
ETV1
  binding signal: 1.13 fold enrichment (6-mer frequency, TF over GST control)
ERF
  binding signal: 1.19 fold enrichment (6-mer frequency, TF over GST control)
ETV3L
  binding signal: 1.14 fold enrichment (6-mer frequency, TF over GST control)
ETS2
  binding signal: 1.11 fold enrichment (6-mer frequency, TF over GST control)
SPDEF
  binding signal: 1.09 fold enrichment (6-mer frequency, TF over GST control)
ETV7
  binding signal: 1.1 fold enrichment (6-mer frequency, TF over GST control)
ELF5
  binding signal: 1.13 fold enrichment (6-mer frequency, TF over GST control)
ETV3
  binding signal: 1.16 fold enrichment (6-mer frequency, TF over GST control)
ETV6
  binding signal: 1.16 fold enrichment (6-mer frequency, TF over GST control)
